# Entries with a potency or affinity are not part of this list. Activity calls are given as the source filed them. The rule behind the calls is not given here.
# Assay: Vero cell cytotoxicity, dose response, cytotoxicity control for M. tuberculosis growth inhibitor project, Vero cells, purified and synthesized compounds, set 5 (AID 504909)
# Conditions: series mostly up to 100 µM
row,Structure (SMILES),outcome
1,O=C(CSc1nc2c(c(=O)[nH]1)CCCC2)NC1CCCCC1,inactive
2,Cc1cccc(/C=C/C(=O)c2ccc([N+](=O)[O-])o2)c1,inactive
3,COc1ccc(NC(=O)CSc2nc3ccccc3c(=O)[nH]2)cc1,inactive
4,O=C(CSc1nc2c(c(=O)[nH]1)CCC2)NC1CCCCC1,inactive
5,CCC(Sc1nc2ccccc2c(=O)[nH]1)C(=O)Nc1cccc(OC)c1 (configuration not stated),inactive
6,NC(=O)CSc1nc2ccccc2c(=O)[nH]1,inactive
7,Cc1c[nH]c(=S)[nH]c1=O,inactive
8,O=C(CSc1ncccn1)NC1CCCCC1,inactive
9,Cc1[nH]c(=S)[nH]c(=O)c1C,inactive
10,CC1CCN(C(=O)C2CCN(c3nnc(-n4cccc4)s3)CC2)CC1,inactive
11,CC(C)CCNC(=O)CSc1nc2c(c(=O)[nH]1)CCC2,inactive
12,CC1CCN(C(=O)CSc2nc3ccccc3c(=O)[nH]2)CC1,inactive
13,Cc1nc(SCC(=O)N(C)c2ccccc2)[nH]c(=O)c1C,inactive
14,O=C(CSc1nc2ccccc2c(=O)[nH]1)N1CCOCC1,inactive
15,CC(C)NC(=O)CSc1nc2ccccc2c(=O)[nH]1,inactive
16,Nc1c(C(=O)NC2CCCCC2)nsc1C(=O)OCC(=O)NC1CCCCC1,inactive
17,NC[C@H]1O[C@H](O[C@H]2[C@H](O)[C@@H](O[C@H]3O[C@H](CO)[C@@H](O)[C@H](N)[C@H]3O)[C@H](N)C[C@@H]2N)[C@H](O)[C@@H](O)[C@@H]1O,inactive
18,Cc1cc(=O)[nH]c(=S)[nH]1,inactive
19,CC[N+](C)(CC)CCCCOc1ccc2c(c1)C(=O)c1cc(OCCCC[N+](C)(CC)CC)ccc1-2,inactive
20,O=C(CSc1ccccn1)NC1CCCCC1,inactive
21,CCC(Sc1nc2c(c(=O)[nH]1)CCC2)C(=O)Nc1cccc(OC)c1 (configuration not stated),inactive
22,CCOC1OC(=O)C(Cl)=C1Nc1ccccc1C (configuration not stated),inactive
23,Cc1ccc(NC(=O)COC(=O)CCc2c[nH]c3ccccc23)cc1[N+](=O)[O-],inactive
24,Cc1nc(SCC(=O)NCCC(C)C)[nH]c(=O)c1C,inactive
25,Cc1nc(SCC(=O)NC2CCCCC2)[nH]c(=O)c1C,inactive
26,Cc1nc(SCc2ccccc2Cl)[nH]c(=O)c1C,inactive
27,Cc1nc(SCC(=O)NC2CCCC2)[nH]c(=O)c1C,inactive

# Source: PubChem BioAssay AID504909 (Southern Research Specialized Biocontainment Screening …, 2011)
